PubChem BioAssay (NCATS)
“And” between values parts separate entries of the source, which are not always exact repeats. Equal entries are not always repeated. Results filed as inconclusive are left out. Some compounds were tested as several samples or in several runs, with calls that do not always agree. The source made the active and inactive calls. The call rests on the fitted dose curve; in most records, active means well fitted inhibition curve with a large enough effect; inconclusive means small, poorly fitted or top-dose-only effect; inactive means no such curve, though single readings can be large or run the other way.

Molecular target: Cytochrome P450 2C19 (Homo sapiens) (UniProt P33261)
Experiment: qHTS Assay for Inhibitors and Substrates of Cytochrome P450 2C19 (AID 899); further: nearly all actives have a fitted effect of over 60% in size
Conditions: recombinant CYP2C19, luciferin-H EGE luminescence; series mostly up to 11.4 µM; activity, negative = inhibition: at the top concentration
Method: NIH Molecular Libraries Screening Centers Network [MLSCN]
NIH Chemical Genomics Center [NCGC]
The P450 gene superfamily is involved in the metabolism and clearance of xenobiotics. This assay used human CYP2C19 to measure the hydroxylation of ethylene glycol ester of 6' deoxyluciferin (Luciferin-H EGE; […]) to luciferin. The luciferin is then measured by luminescence after the addition of a luciferase detection reagent. Luciferin-H EGE concentration in the assay was equal to its KM for CYP2C19. Inhibitors and some substrates limit the production of luciferin, and decrease measured luminescence.
NCGC Assay Protocol Summary:
Two uL of enzyme and substrate mix (final concentrations: 5nM CYP2C19, 10uM Luciferin-H EGE, 50mM KPO4) were dispensed into a white, solid bottom 1536-well microtiter plate. 23nL of compound was transferred by a pin tool. The plate was incubated at 37C for 10 min. Two uL of an NADPH regeneration solution (Promega supplied reagent) was dispensed and the reaction was allowed to continue for 60 min at 37C. Then the reaction was stopped by reconstituted luciferin detection buffer. After another 20 min of incubation the plate was read on the ViewLux (Perkin Elmer) at 60 sec exposure and 2x2 binning. This protocol was carried out with Promega-Glo reagents and further information can be found at http://www.promega.com/tbs/tb325/tb325.pdf. Data were normalized to the to AC100 inhibition (57uM ketoconazole).
Keywords: P450, CYP2C19, Luciferase, MLSMR, MLSCN, NIH Roadmap, qHTS, NCGC
On the % scale 0 is the no-effect control and ±100 the full control effect; potency means the concentration at half of the fitted maximal effect.

Cytochrome P450 2C19 (Homo sapiens), sequence (P33261 whole entry, looked up): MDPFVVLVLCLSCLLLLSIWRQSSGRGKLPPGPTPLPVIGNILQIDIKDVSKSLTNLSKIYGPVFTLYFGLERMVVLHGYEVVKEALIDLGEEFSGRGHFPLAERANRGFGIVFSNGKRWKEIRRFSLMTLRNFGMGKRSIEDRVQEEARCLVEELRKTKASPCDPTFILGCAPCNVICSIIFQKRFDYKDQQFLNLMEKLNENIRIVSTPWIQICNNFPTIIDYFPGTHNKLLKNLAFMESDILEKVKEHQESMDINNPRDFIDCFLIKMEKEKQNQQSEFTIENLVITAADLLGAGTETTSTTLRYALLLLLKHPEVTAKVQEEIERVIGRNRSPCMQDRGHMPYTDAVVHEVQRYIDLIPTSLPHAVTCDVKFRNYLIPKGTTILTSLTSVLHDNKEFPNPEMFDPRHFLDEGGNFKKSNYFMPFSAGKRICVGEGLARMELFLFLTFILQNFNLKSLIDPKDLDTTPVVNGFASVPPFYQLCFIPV

| Structure (SMILES) | activity, negative = inhibition | Potency |
| --- | --- | --- |
| COc1ccc(OCC2Cc3c(-c4ccccc4)nc4c(c3CO2)CN(CCOc2ccccc2)CC4)cc1 (stereo not given) | -24.4% (inactive) |  |
| C#CC(C)OC(=O)c1nnc2c3ccccc3n(COC)c2n1 (stereo not given) | 30% (inactive) |  |
| C=C(C)C(O)C(CC/C=C(\C)C(=O)OCC)OC (stereo not given) | -59.2% (inactive) |  |
| CC(=O)OCC1OC(C#CCCc2ccccc2)C=CC1OC(C)=O (stereo not given) | -7.66% (inactive) |  |
| CCOC(=O)OCC1OC(c2ccc(C(C)=O)cc2)C=CC1OC(=O)OCC (stereo not given) | -5.63% (inactive) |  |
| CC(=O)OCC1OC(C#CC(C)(C)C)C=CC1OC(C)=O (stereo not given) |  | inactive |
| C=CCOC(=O)C(C(C)=O)C(NC(=O)OC)c1ccccc1 (stereo not given) |  | 0.631 µM (active) |
| C=C(C)C(O)/C=C/c1ccc(C)cc1 (stereo not given) |  | 5.01 µM (active) |
| COc1cccc([C@@H]2Oc3ccc(OC)cc3/C(=N/O[C@@H](C)c3cc(-c4c(C)cc(C)cc4C)no3)[C@@H]2O)c1 |  | 1.58 µM (active) |
| CC(=O)OC[C@@H]1O[C@H](C/C=N\OCC[C@H]2C=C[C@H](OC(C)=O)[C@@H](COC(C)=O)O2)C=C[C@@H]1OC(C)=O | 81.5% (inactive) |  |
| CC(C)CCN1CCc2nc(COc3ccccc3)c3c(c2C1)COC(C)C3 (stereo not given) | -12.3% (inactive) |  |
| CCCCCCC1Cc2cc(OC)c(OC)cc2C(C(C(=O)OCC)C(=O)OCC)O1 (stereo not given) |  | inactive and 3.16 µM (active) |
| COCC#Cc1ccc(C2C(C)CCC3C(=O)N4C(CCC(C)C4c4ccc(C#CCOC)cc4)C(=O)N32)cc1 (stereo not given) | -60.1% (inactive) |  |
| COc1ccc(O[C@H]2C=C[C@@H](c3ccccc3)O[C@H]2COC(=O)CC/C(C)=N\O[C@@H](C)CN2CCCCc3nc(C)c(C)cc32)cc1 |  | 5.01 µM (active) |
| CCCNC(=O)OC[C@H]1O[C@@H](CCO/N=C\[C@@H](NS(=O)(=O)c2ccc(C)cc2)[C@H](C)/C=C\CC(=O)OC)C=C[C@@H]1Oc1ccc(OC)cc1 |  | 3.16 µM (active) |
| CC1Cc2c(COc3ccccc3)nc3c(c2CO1)CN(CCOc1ccccc1)CC3 (stereo not given) | 14.7% (inactive) |  |
| COC(C(C)/C=C/CC(=O)OCCCc1ccccc1)C1CCCCC1 (stereo not given) | 40.8% (inactive) |  |
| CC(=O)OCC1OC(C#CC2=CCCCC2)C=CC1OC(C)=O (stereo not given) | -22% (inactive) |  |
| COC(=O)NC(c1ccc(Cl)cc1)C(C(C)=O)C(=O)OC (stereo not given) |  | 1.58 µM (active) |
| COc1ccc(/C=C/C2=CC3(C)CC2(C)C(c2ccc(OC)cc2)CC3=O)cc1 (stereo not given) | -22.9% (inactive) |  |

| Structure (SMILES) | activity, negative = inhibition | Potency |
| --- | --- | --- |
| Cc1c(OCc2ccccc2)cccc1OCc1ccccc1 | -28% (inactive) |  |
| CCOC(c1cc(OC)cc([N+](=O)[O-])c1OC)C(C)C(OC)[C@@H](C)/C=C/CC(=O)OC (stereo not given in full) |  | 1 µM (active) |
| CN(C)c1cccc(OC2C=CC(C#Cc3ccccc3)OC2CO)c1 (stereo not given) |  | 3.98 µM (active) |
| CC(=O)OCC1OC(C#Cc2ccc(Cl)cc2)C=CC1OC(C)=O (stereo not given) |  | 1 µM (active) and inactive |
| COC(=O)C/C=C/C(C)C(OCc1cccc(-c2ccccc2)c1)C1CCCCC1 (stereo not given) | -11% (inactive) |  |
| C[C@@H]1OC2C3=C(C(=O)[C@H]4O[C@@H]4[C@H]3O)[C@@H]1[C@H]1[C@H](C)OC=C3[C@H](O)[C@H]4O[C@H]4/C(=N\OCc4ccccc4)[C@@]321 | 36.2% (inactive) |  |
| CCOC(=O)OCC1OC(C#Cc2ccc(C(C)(C)C)cc2)C=CC1OC(=O)OCC (stereo not given) | 45.2% (inactive) |  |
| COC(=O)C1=C2N(Cc3ccccc3)C(C)=C(C(=O)OC)C(c3ccccc3)N2C(=O)[C@](O)(C(=O)OC)C1 (stereo not given in full) |  | inactive |
| COC(=O)C/C=C\[C@@H](C)[C@@H](/C=N\O[C@@H](C)c1cc(-c2c(C)cc(C)cc2C)no1)NS(=O)(=O)c1ccc(C)cc1 |  | 3.16 µM (active) |
| CCCCC#CC1C=CC(Oc2ccc(C(=O)OC)cc2)C(COC(=O)OCC)O1 (stereo not given) | -28.1% (inactive) |  |
| C=CCOC(=O)C(C(C)=O)C(NC(=O)OC)c1ccc(F)cc1 (stereo not given) |  | 0.398 µM (active) |
| CCCCCCCC#Cc1ccccc1/C=N/S(=O)c1ccc(C)cc1 (stereo not given) | -1.82% (inactive) |  |
| O=C1C=CC2(OCCCO2)C(Br)=C1 | 41.7% (inactive) |  |
| CO[C@@H]1COC(=O)[C@H](Cc2ccccc2)NC(=O)C/C=C\[C@@H](C)[C@H](OC)COC(=O)[C@@H](C)NC(=O)C/C=C\[C@H]1C | 51.2% (inactive) |  |
| COC(=O)NC(c1cccc(C)c1)[C@]1(C(C)=O)CCOC1=O (stereo not given in full) |  | 0.0398 µM (active) |
| COc1ccc(O[C@H]2C=C[C@@H](c3ccccc3)O[C@H]2COC(=O)CC/C(C)=N\O[C@@H](C)c2cn([C@H](CO)Cc3ccccc3)nn2)cc1 |  | 63.1 nM (active) and 631 nM (active) |
| CCCCCC(=O)c1cc(CC(C(=O)OC)C(=O)OC)cc2cc(OC)c(OC)cc12 | -21.3% (inactive) |  |
| CCCCC1CN2C(CCC(C)C2c2ccc(Br)cc2)C(=O)O1 (stereo not given) |  | 1.26 µM (active) |
| COC(c1ccccc1Br)C(C)/C=C/CCO (stereo not given) |  | 1.58 µM (active) |
| CCCCCCCC#Cc1ccccc1C(NC(=O)OC)C(C(=O)OC)C(=O)OC (stereo not given) |  | 2.51 µM (active) |
